Laboratory results from PubChem BioAssay (NCI).
Compounds without any hit were thinned out: in the full panel of roughly 83,000, 20% have a hit.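 Single-dose data. Exposure time 48 hours. Values below 10 considered active.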 Activity calls are given as the source filed them.

Experiments:
Assay in all cases: NCI-60 one-dose screen, 48 h (100 = growth as untreated, 0 = no growth, -100 = all killed)
Conditions in all cases: 10 µM unless noted
NCI-H23 lung = system: NCI-H23 lung
NCI-H322M lung = system: NCI-H322M lung
HOP-62 NSCLC = system: HOP-62 NSCLC
NCI-H460 lung = system: NCI-H460 lung
HOP-92 NSCLC = system: HOP-92 NSCLC
NCI-H522 lung = system: NCI-H522 lung
A549/ATCC NSCLC = system: A549/ATCC NSCLC
786-0 renal = system: 786-0 renal
COLO 205 colon = system: COLO 205 colon
DU-145 prostate = system: DU-145 prostate
K-562 leukemia = system: K-562 leukemia
MALME-3M melanoma = system: MALME-3M melanoma
MDA-MB-231 breast = system: MDA-MB-231 breast
RXF 393 renal = system: RXF 393 renal
SF-268 CNS = system: SF-268 CNS
SF-295 CNS = system: SF-295 CNS
SF-539 CNS = system: SF-539 CNS
UACC-257 melanoma = system: UACC-257 melanoma
M14 melanoma = system: M14 melanoma
HCT-15 colon = system: HCT-15 colon

Measured: growth

O=c1c(-c2nc3ccccc3[nH]2)cc2ccccc2n1Cc1cn(Cc2ccc(N3CCOCC3)cc2)nn1
inactive: NCI-H23 lung 76.5% | NCI-H322M lung 68.8% | HOP-62 NSCLC 16.3% | NCI-H460 lung 55.3% | HOP-92 NSCLC 75.9% | NCI-H522 lung 28% | A549/ATCC NSCLC 74.8% | 786-0 renal 57.1% | COLO 205 colon 83.7% | DU-145 prostate 36.9% | K-562 leukemia 100% | MALME-3M melanoma 64.2% | MDA-MB-231 breast 71.5% | RXF 393 renal 35.7% | SF-268 CNS 22.6% | SF-295 CNS 95.4% | SF-539 CNS 52.6% | UACC-257 melanoma 78.7% | M14 melanoma 80.1% | HCT-15 colon 78.6%

O=C(N=Nc1c(O)[nH]c2ccccc12)c1oc2ccccc2c1CN1CCN(c2ccccc2)CC1
inactive: NCI-H322M lung 33.2% | NCI-H522 lung 20.4% | COLO 205 colon 12.7% | K-562 leukemia 16.5% | MDA-MB-231 breast 24.6% | SF-268 CNS 10.8% | SF-295 CNS 13% | UACC-257 melanoma 20.1%
active: NCI-H23 lung -0.112% | HOP-62 NSCLC 7.31% | NCI-H460 lung -65.3% | HOP-92 NSCLC -12% | A549/ATCC NSCLC -13.5% | 786-0 renal -83.2% | DU-145 prostate -34.2% | MALME-3M melanoma -64.6% | RXF 393 renal -67.6% | SF-539 CNS 8.4% | M14 melanoma -8.59% | HCT-15 colon -8.29%

O=C1C(Cl)=C(NCc2ccco2)C(=O)c2ccccc21
inactive: NCI-H23 lung 37.3% | NCI-H322M lung 115% | HOP-62 NSCLC 37% | NCI-H460 lung 54.5% | HOP-92 NSCLC 103% | NCI-H522 lung 75.9% | A549/ATCC NSCLC 47.4% | 786-0 renal 113% | COLO 205 colon 84.8% | DU-145 prostate 15.6% | K-562 leukemia 70.6% | MALME-3M melanoma 54.6% | MDA-MB-231 breast 68.1% | RXF 393 renal 101% | SF-268 CNS 103% | SF-295 CNS 75.8% | SF-539 CNS 115% | UACC-257 melanoma 58.7% | M14 melanoma 77.4% | HCT-15 colon 81.3%

NCCOc1ncccc1/C=C1\c2ccccc2-c2ccc(F)cc21
active: NCI-H23 lung -6.99% | NCI-H460 lung -33.3% | A549/ATCC NSCLC -51.9% | 786-0 renal 6.26% | COLO 205 colon -30.1% | DU-145 prostate 7.83% | K-562 leukemia 3.28% | SF-295 CNS 2.01% | HCT-15 colon 3.22%
inactive: NCI-H322M lung 48.4% | HOP-62 NSCLC 11.1% | HOP-92 NSCLC 29.8% | NCI-H522 lung 37.7% | MALME-3M melanoma 32.3% | MDA-MB-231 breast 34.7% | RXF 393 renal 25.2% | SF-268 CNS 23.2% | SF-539 CNS 11.5% | UACC-257 melanoma 67.6% | M14 melanoma 25.2%

O=C(Nc1ccc(F)cc1F)c1cc(I)ccc1O
inactive: 786-0 renal 12.3% | COLO 205 colon 77.8% | DU-145 prostate 19.1% | MDA-MB-231 breast 35.2% | SF-268 CNS 16.1% | SF-539 CNS 13.3% | M14 melanoma 16.7% | HCT-15 colon 15.9%
active: NCI-H23 lung 8.86% | NCI-H322M lung 8.13% | HOP-62 NSCLC 2.05% | NCI-H460 lung 6.03% | HOP-92 NSCLC -20% | NCI-H522 lung -12.4% | A549/ATCC NSCLC 6.86% | K-562 leukemia 9.06% | MALME-3M melanoma -17.6% | RXF 393 renal -1.12% | SF-295 CNS 1.39% | UACC-257 melanoma -9.13%

COc1ccc(-c2cc(=O)c3c(OC)c4ccoc4c(/C=C/C=O)c3o2)cc1
active: HCT-15 colon -54.1%
inactive: NCI-H23 lung 40.5% | NCI-H322M lung 51.2% | HOP-62 NSCLC 15.5% | NCI-H460 lung 64.8% | HOP-92 NSCLC 72.4% | NCI-H522 lung 88.3% | A549/ATCC NSCLC 90.7% | 786-0 renal 82.8% | COLO 205 colon 99% | DU-145 prostate 24.8% | K-562 leukemia 12.2% | MALME-3M melanoma 24.8% | MDA-MB-231 breast 53.6% | RXF 393 renal 48.5% | SF-268 CNS 36.2% | SF-295 CNS 31.7% | SF-539 CNS 14.8% | UACC-257 melanoma 108% | M14 melanoma 28.4%

COc1ccc2oc(=O)cc(Cn3cc(Cn4cnc5c4c(=O)n(C)c(=O)n5C)nn3)c2c1
inactive: NCI-H23 lung 101% | NCI-H322M lung 101% | HOP-62 NSCLC 101% | NCI-H460 lung 105% | HOP-92 NSCLC 104% | NCI-H522 lung 98.6% | A549/ATCC NSCLC 103% | 786-0 renal 98% | COLO 205 colon 110% | DU-145 prostate 105% | K-562 leukemia 103% | MALME-3M melanoma 91.5% | MDA-MB-231 breast 98% | RXF 393 renal 120% | SF-268 CNS 100% | SF-295 CNS 102% | SF-539 CNS 94% | UACC-257 melanoma 98% | M14 melanoma 100% | HCT-15 colon 105%

O=C(Nc1ccc(Cl)cc1F)c1cc(F)ccc1O
inactive: DU-145 prostate 16.3% | SF-268 CNS 13.4%
active: NCI-H23 lung 1.46% | NCI-H322M lung 8.54% | HOP-62 NSCLC -0.133% | NCI-H460 lung 4.1% | HOP-92 NSCLC -7.2% | NCI-H522 lung -25.1% | A549/ATCC NSCLC 7.57% | 786-0 renal 3.03% | COLO 205 colon -1.76% | K-562 leukemia 5.39% | MALME-3M melanoma -21.5% | MDA-MB-231 breast -18.1% | RXF 393 renal 9.69% | SF-295 CNS -56.2% | SF-539 CNS 4.32% | UACC-257 melanoma -17.3% | M14 melanoma 2.92% | HCT-15 colon 3.11%
